Source: PubChem BioAssay AID1159580 (chemical genetic matrix, 2015)
Out of some 5,500 compounds screened, about 2,000 (36%) were called active. Inconclusive results (about 18%) are left out. No stated cut-off is given here; in the data, active means normalized growth mostly below about 0.91 (no sharp cut-off); inconclusive means no clear call, values can overlap the other calls; inactive means mostly above about 0.92. The list shows a part of the results.

Assay: chemical genetic growth profiling, strain panel (AID 1159580);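 further: tested at 20 µM; growth read once vehicle control cultures reached saturation at 30 °C; 1 = growth at the plate median or of vehicle wells; lower values mean less growth of the strain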
Conditions: S. cerevisiae deletion strains, growth OD

Measured: normalized growth

CN1CCN(C2Cc3ccccc3Sc3ccc(Cl)cc32)CC1 (configuration not stated)
active: locus YAL013W, strain DEP1, hits give low values 0.883 | locus YJR075W, strain HOC1, hits give low values 0.881 | locus YNL153C, strain GIM3, hits give low values 0.587 | locus YOR083W, strain WHI5 (second series), hits give low values 0.668
inactive: locus YAL040C, strain CLN3, hits give low values 1 | locus YDR363W, strain ESC2, hits give low values 0.897 | locus YER002W, strain NOP16, hits give low values 1.04 | locus YMR307W, strain GAS1, hits give low values 1.01 | locus YNL175C, strain NOP13, hits give low values 0.915 | locus YNL197C, strain WHI3, hits give low values 0.989 | locus YNL224C, strain SQS1, hits give low values 1.01 | locus YPL055C, strain LGE1, hits give low values 0.923
